Consider seven molecules from PubChem BioAssay (NCI).

The panel holds about 83,000 compounds, 20% with a hit somewhere; the sample as a whole holds those more often.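 Each cell line was grown in a 96-well plate and treated with one concentration of compound for 48 hours. Values below 10 were considered active.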 Unmarked numbers belong to inactive results. Active and inactive are the calls of the source.

Among the test systems are DU-145 prostate; K-562 leukemia; MALME-3M melanoma; MDA-MB-231 breast; RXF 393 renal; SF-268 CNS; SF-295 CNS; SF-539 CNS; UACC-257 melanoma; M14 melanoma; HCT-15 colon; HT29 colon; SNB-75 CNS; SNB-19 CNS; U251 CNS; PC-3 prostate; SK-MEL-5 melanoma; UACC-62 melanoma; LOX IMVI melanoma; SK-MEL-28 melanoma.
What all share (assay): NCI-60 one-dose screen, 48 h (100 = growth as untreated, 0 = no growth, -100 = all killed)
Holding throughout (details): 10 µM unless noted

For the molecule `CC/C=C\C[C@H](O)C/C=C1/C(=O)C=C[C@@H]1C/C=C\CCCCO`, the growth in the assay on DU-145 prostate was 28.3%; with K-562 leukemia, 6.44% (active); in the assay on MALME-3M melanoma, 34.7%; in the assay with MDA-MB-231 breast, 8.29% (active); in the assay with RXF 393 renal, 56.1%; in the assay with SF-268 CNS it was 78.3%. Also, the growth with SF-295 CNS was 10.6%; with SF-539 CNS it was 14.5%; in the assay with UACC-257 melanoma it was 34%; with M14 melanoma, 16.4%; in the assay on HCT-15 colon it was 2.31% (active); in the assay on HT29 colon, -39% (active). The growth in the assay on SNB-75 CNS is 76.1%; with SNB-19 CNS, 55.8%; in the assay on U251 CNS, -33% (active); in the assay on PC-3 prostate, 0.486% (active); in the assay with SK-MEL-5 melanoma it was 10.5%; with UACC-62 melanoma, -23.3% (active). Also, the growth with LOX IMVI melanoma is -68.9% (active); with SK-MEL-28 melanoma, 16.7%.
On to `Nc1n[nH]c2cc(F)c([C@@H]3Nc4c(F)cc5[nH]ncc5c4[C@H]4C5CCC(C5)[C@@H]34)cc12` (stereo not given in full), for which the growth in the assay on DU-145 prostate was -0.222% (active); in the assay with K-562 leukemia it was 11.6%; in the assay on MALME-3M melanoma it was 46.3%; in the assay with MDA-MB-231 breast, 15.5%; with RXF 393 renal it was 41.3%; in the assay with SF-268 CNS it was 10.5%. Moreover, the growth is 15% in the assay with SF-295 CNS; 4.53% (active) in the assay with SF-539 CNS; 72.4% in the assay on UACC-257 melanoma; 21.2% in the assay with M14 melanoma; 6.76% (active) in the assay with HCT-15 colon; 17% with HT29 colon. The growth in the assay on SNB-75 CNS was -20.9% (active); with SNB-19 CNS, 53.1%; in the assay on U251 CNS, 33.2%; in the assay with PC-3 prostate it was 22.5%; in the assay on SK-MEL-5 melanoma, 8.05% (active); in the assay with UACC-62 melanoma, 35.3%. The growth in the assay on LOX IMVI melanoma is 20.2%; in the assay on SK-MEL-28 melanoma, 52.8%.
On to `COc1cc(/C=C2\C(=O)ON=C2C)cc(OC)c1OC`, for which the growth in the assay on DU-145 prostate was 108%; in the assay on K-562 leukemia it was 95%; in the assay on MALME-3M melanoma it was 102%; in the assay on MDA-MB-231 breast, 98.3%; with RXF 393 renal, 114%; in the assay on SF-268 CNS, 95.7%. Also, the growth was 100% with SF-295 CNS; 94.7% in the assay on SF-539 CNS; 103% with UACC-257 melanoma; 96% in the assay on M14 melanoma; 102% in the assay with HCT-15 colon; 103% with HT29 colon. Moreover, the growth is 80.4% in the assay on SNB-75 CNS; 95.6% in the assay on SNB-19 CNS; 100% in the assay with U251 CNS; 97.3% in the assay with PC-3 prostate; 101% in the assay on SK-MEL-5 melanoma; 97% in the assay on UACC-62 melanoma. The growth in the assay with LOX IMVI melanoma was 96.2%; with SK-MEL-28 melanoma, 103%.
For `Cn1c(-c2c(N)n(Cc3cccnc3)c3nc(C#N)c(C#N)nc23)nc2ccccc21`, the growth in the assay with DU-145 prostate is 95.7%; with K-562 leukemia it was 51.1%; in the assay with MALME-3M melanoma, 53.5%; in the assay on MDA-MB-231 breast it was 89.2%; in the assay with RXF 393 renal it was 65.9%; in the assay on SF-268 CNS it was 98.8%. In addition, the growth with SF-295 CNS was 110%; in the assay with SF-539 CNS, 64.7%; in the assay with UACC-257 melanoma it was 102%; in the assay on M14 melanoma, 91.1%; in the assay on HCT-15 colon, 94.5%; in the assay on HT29 colon it was 92.1%. Moreover, the growth is 96.6% in the assay with SNB-75 CNS; 103% in the assay on SNB-19 CNS; 94.3% with U251 CNS; 66% with PC-3 prostate; 89.2% with SK-MEL-5 melanoma; 89.8% in the assay with UACC-62 melanoma. Further, the growth in the assay with LOX IMVI melanoma was 97.4%; with SK-MEL-28 melanoma it was 113%.
On to `Nc1nc(N)c2c(n1)NC(c1ccccc1)C1CCc3ccccc3C1=N2` (stereo not given), for which the growth in the assay on DU-145 prostate is 49.1%; with K-562 leukemia, 12.1%; in the assay on MALME-3M melanoma it was 15.3%; in the assay on MDA-MB-231 breast, 64.6%; in the assay on RXF 393 renal it was 84.7%; in the assay on SF-268 CNS, 62.7%. In addition, the growth in the assay on SF-295 CNS is 17%; with SF-539 CNS, 47.8%; with UACC-257 melanoma it was 19.7%; in the assay on M14 melanoma it was 53.2%; in the assay on HCT-15 colon, 39%; with HT29 colon it was 27.9%. Further, the growth was 54.7% in the assay with SNB-75 CNS; 67.2% in the assay on SNB-19 CNS; 37.1% in the assay on U251 CNS; 40.8% in the assay on PC-3 prostate; -23.3% (active) in the assay on SK-MEL-5 melanoma; 49.3% in the assay with UACC-62 melanoma. Further, the results for the growth in the assay on LOX IMVI melanoma and in the assay with SK-MEL-28 melanoma were 44.5% and 76.4%, respectively.
Take `COc1ccc(OC)c(-c2c(C#N)c(-c3ccc(Cl)cc3)nc3c2c(-c2ccccc2)nn3-c2ccccc2)c1`: the growth in the assay on DU-145 prostate is 99.1%; with K-562 leukemia it was 97.7%; with MALME-3M melanoma, 101%; in the assay on MDA-MB-231 breast, 101%; in the assay on RXF 393 renal, 101%; in the assay with SF-268 CNS, 96%. Also, the growth with SF-295 CNS was 109%; with SF-539 CNS, 98.8%; with UACC-257 melanoma it was 100%; in the assay with M14 melanoma, 101%; in the assay with HCT-15 colon, 105%; with HT29 colon, 109%. For the same molecule, the growth in the assay on SNB-75 CNS was 85.1%; with SNB-19 CNS, 100%; in the assay with U251 CNS, 98.7%; with PC-3 prostate it was 92%; with SK-MEL-5 melanoma, 110%; with UACC-62 melanoma it was 90.7%. Also, the growth with LOX IMVI melanoma was 94.4%; in the assay with SK-MEL-28 melanoma, 105%.
Turning to `COC(=O)c1ccc(CSc2nnc(-c3c(C)nc4ccc(C)cn34)o2)cc1`, the growth with DU-145 prostate is 106%; with K-562 leukemia it was 82.6%; with MALME-3M melanoma, 111%; in the assay on MDA-MB-231 breast it was 84.1%; in the assay on RXF 393 renal, 97%; with SF-268 CNS it was 102%. For the same molecule, the growth is 105% in the assay with SF-295 CNS; 103% in the assay on SF-539 CNS; 116% in the assay on UACC-257 melanoma; 105% in the assay with M14 melanoma; 104% in the assay on HCT-15 colon; 111% in the assay on HT29 colon. The growth in the assay on SNB-75 CNS is 85.9%; in the assay with SNB-19 CNS, 94.2%; with U251 CNS, 99.2%; with PC-3 prostate it was 106%; in the assay on SK-MEL-5 melanoma, 93.8%; in the assay with UACC-62 melanoma it was 89.2%. Also, the figures for the growth with LOX IMVI melanoma and in the assay with SK-MEL-28 melanoma were 94.2% and 103%, respectively.
